Source: PubChem BioAssay (NCATS)
Results filed as inconclusive are left out. The source made the active and inactive calls. Unless noted, calls come from the whole dose curve; as a rule, active = well fitted curve in the direction sought with a large enough effect; inconclusive = small, poorly fitted or top-dose-only effect, or another doubt; inactive = no such curve, though single readings can be large; an effect the other way counts as inactive or inconclusive.

Experiments:
[1] = molecular target: 3',5'-cyclic-AMP phosphodiesterase 4B (Homo sapiens) (UniProt Q07343); assay: qHTS Assay for Inhibitors of PDE-IV (AID 607; active = well fitted activation curve with a large enough effect in the main read-out, with a control signal flat, not every such curve was filed as active)
Sequence of 3',5'-cyclic-AMP phosphodiesterase 4B (Homo sapiens) (Q07343 whole entry, looked up): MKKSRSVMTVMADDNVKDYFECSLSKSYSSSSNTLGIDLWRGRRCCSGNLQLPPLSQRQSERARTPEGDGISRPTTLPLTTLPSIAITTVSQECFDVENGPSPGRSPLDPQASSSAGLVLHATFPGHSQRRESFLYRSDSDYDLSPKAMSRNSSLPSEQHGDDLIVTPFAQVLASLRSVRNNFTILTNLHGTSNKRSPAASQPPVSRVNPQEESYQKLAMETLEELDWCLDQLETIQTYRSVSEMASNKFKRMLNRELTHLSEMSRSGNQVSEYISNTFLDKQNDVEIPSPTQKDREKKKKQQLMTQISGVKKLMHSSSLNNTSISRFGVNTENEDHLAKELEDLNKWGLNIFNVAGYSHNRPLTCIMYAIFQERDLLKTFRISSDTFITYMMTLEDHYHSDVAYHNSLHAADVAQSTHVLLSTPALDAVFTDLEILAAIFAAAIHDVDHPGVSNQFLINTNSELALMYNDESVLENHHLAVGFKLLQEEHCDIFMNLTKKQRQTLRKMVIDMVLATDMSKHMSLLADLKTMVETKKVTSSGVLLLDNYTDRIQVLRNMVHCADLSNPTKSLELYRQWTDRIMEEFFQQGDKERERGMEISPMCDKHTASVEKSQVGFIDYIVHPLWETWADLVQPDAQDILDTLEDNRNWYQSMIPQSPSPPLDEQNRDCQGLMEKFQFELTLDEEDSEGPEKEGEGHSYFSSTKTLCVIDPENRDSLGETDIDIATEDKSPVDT
Method in brief: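 The readout is membrane depolarisation from a cAMP-sensing CNG channel, detected with a potential dye at ex 535/em 590. Cells were HEK293-derived (endogenous PDE-IV) at 1000 cells/well, titrated up to 22.9 uM final.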

[2] = S16 Schwann cell viability assay (CellTiter-Glo assay) (AID 624031);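 note: native untransfected S16 rat Schwann cells; cellular ATP luminescence as a viability measure; nearly all actives have a fitted effect of over 70% in size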
Method in brief: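 Cells were seeded at 500-750 per well in phenol red-free DMEM with 10% FBS and left overnight. Compounds or DMSO were pinned in, incubation ran 24 h at 37 °C/5% CO2, then CellTiter-Glo reagent was added and luminescence measured.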

3D7 = assay: qHTS profiling for inhibitors of Plasmodium falciparum proliferation (AID 504749); note: nearly all actives have a fitted effect of over 60% in size; note: potency is the fitted concentration of half-maximal effect; settings: P. falciparum in erythrocytes, SYBR Green DNA, 72 h; series mostly up to 12.8 µM
Method in brief: (§1)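 Fluorescence of SYBR Green-bound parasite DNA, read at 485/535 nm, served as the growth measure. Infected erythrocytes were cultured with compound 72 h; artemisinin (0.29 uM) and DMSO wells defined the normalization range.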

AS120 = assay: as above; settings: P. falciparum in erythrocytes, SYBR Green DNA, 72 h; series mostly up to 12.8 µM
Method in brief: as §1

CP217 = assay: as above; settings: P. falciparum in erythrocytes, SYBR Green DNA, 72 h; series mostly up to 12.8 µM
Method in brief: as §1

CP237 = assay: as above; settings: P. falciparum in erythrocytes, SYBR Green DNA, 72 h; series mostly up to 12.8 µM
Method in brief: as §1

CP250 = assay: as above; settings: P. falciparum in erythrocytes, SYBR Green DNA, 72 h; series mostly up to 12.8 µM
Method in brief: as §1

CP266 = assay: as above; settings: P. falciparum in erythrocytes, SYBR Green DNA, 72 h; series mostly up to 12.8 µM
Method in brief: as §1

CP269 = assay: as above; settings: P. falciparum in erythrocytes, SYBR Green DNA, 72 h; series mostly up to 12.8 µM
Method in brief: as §1

CP305 = assay: as above; settings: P. falciparum in erythrocytes, SYBR Green DNA, 72 h; series mostly up to 12.8 µM
Method in brief: as §1

CP325 = assay: as above; settings: P. falciparum in erythrocytes, SYBR Green DNA, 72 h; series mostly up to 12.8 µM
Method in brief: as §1

CP329 = assay: as above; settings: P. falciparum in erythrocytes, SYBR Green DNA, 72 h; series mostly up to 12.8 µM
Method in brief: as §1

DIV30 = assay: as above; settings: P. falciparum in erythrocytes, SYBR Green DNA, 72 h; series mostly up to 12.8 µM
Method in brief: as §1

Dd2 = assay: as above; settings: P. falciparum in erythrocytes, SYBR Green DNA, 72 h; series mostly up to 12.8 µM
Method in brief: as §1

HB3 = assay: as above; settings: P. falciparum in erythrocytes, SYBR Green DNA, 72 h; series mostly up to 12.8 µM
Method in brief: as §1

N140 = assay: as above; settings: P. falciparum in erythrocytes, SYBR Green DNA, 72 h; series mostly up to 12.8 µM
Method in brief: as §1

SC27B = assay: as above; settings: P. falciparum in erythrocytes, SYBR Green DNA, 72 h; series mostly up to 12.8 µM
Method in brief: as §1

TAB113 = assay: as above; settings: P. falciparum in erythrocytes, SYBR Green DNA, 72 h; series mostly up to 12.8 µM
Method in brief: as §1

JCK = assay: as above; settings: P. falciparum in erythrocytes, SYBR Green DNA, 72 h; series mostly up to 12.8 µM
Method in brief: as §1

CP252 = assay: as above; settings: P. falciparum in erythrocytes, SYBR Green DNA, 72 h; series mostly up to 12.8 µM
Method in brief: as §1

Measured: Potency

C=Cc1c(C)c2cc3nc(cc4[nH]c(cc5nc(cc1[nH]2)C(C)=C5CCC(=O)O)c(CCC(=O)OC)c4C)[C@@]1(C)C3=CC=C(C(=O)OC)[C@H]1C(=O)OC (tested in a mixture with another compound)
active: 3D7 3.55 µM | AS120 5.62 µM | CP217 10 µM | CP237 5.01 µM | CP250 10 µM | Dd2 2.24 µM | HB3 4.47 µM | N140 7.08 µM | SC27B 5.62 µM | TAB113 1.78 µM
inactive: [1] | [2] | CP266 | CP269 | CP305 | CP325 | CP329 | DIV30

CCN1CCC[C@@H](OC(=O)C(c2ccccc2)c2ccccc2)C1
inactive: [2] | 3D7 | AS120 | CP217 | CP250 | CP266 | CP269 | CP305 | CP329 | HB3 | JCK | SC27B | TAB113
active: CP237 1.78 µM

COC(=O)C1=C(C)NC(C)=C(C(=O)OCCN(C)Cc2ccccc2)[C@H]1c1cccc([N+](=O)[O-])c1
inactive: [1]

NCCC(=O)N[C@@H](Cc1cnc[nH]1)C(=O)O
inactive: [1]

CCC(C)(C)C(=O)O[C@@H]1C[C@H](C)C=C2C=C[C@H](C)[C@@H](CC[C@H]3C[C@@H](O)CC(=O)O3)[C@H]21
inactive: [2] | 3D7 | AS120 | CP217 | CP237 | CP250 | CP252 | CP266 | CP269 | CP305 | CP325 | CP329 | DIV30 | JCK | N140 | SC27B

CCO[C@H]1O[C@@H]([C@H](COCc2ccccc2)OCc2ccccc2)[C@@H](OCc2ccccc2)[C@H]1O
inactive: [1] | [2] | 3D7 | CP217 | CP237 | CP250 | CP252 | CP269 | CP305 | CP325 | CP329 | Dd2 | JCK | SC27B | TAB113

COc1cc2ccc(=O)oc2c(O)c1O
inactive: [1]

C[C@]12CCC(=O)C=C1CCC1C2C(=O)C[C@]2(C)C1CC[C@]2(O)C(=O)CO (stereo not given in full)
inactive: [2] | 3D7 | AS120 | CP217 | CP237 | CP250 | CP252 | CP266 | CP269 | CP305 | CP325 | CP329 | DIV30 | Dd2 | HB3 | JCK | N140 | SC27B | TAB113

CC1(C)S[C@H]2C(NC(=O)[C@@H](N)c3ccc(O)cc3)C(=O)N2[C@@H]1C(=O)O (stereo not given in full)
inactive: [2] | 3D7 | AS120 | CP217 | CP237 | CP250 | CP252 | CP266 | CP269 | CP305 | CP325 | CP329 | DIV30 | Dd2 | HB3 | JCK | N140 | SC27B

CCC(C)C(=O)OC1CC(O)C=C2C=CC(C)C(CCC(O)CC(O)CC(=O)O)C21 (stereo not given)
inactive: [2] | 3D7 | AS120 | CP217 | CP237 | CP250 | CP252 | CP266 | CP269 | CP305 | CP325 | CP329 | DIV30 | Dd2 | HB3 | JCK | N140 | SC27B | TAB113

CC1(C)OC2CC(=O)OC[C@@]23C1CC(=O)[C@]1(C)C3CC[C@@]2(C)C(c3ccoc3)OC(=O)C3O[C@@]321 (stereo not given in full)
inactive: [2] | 3D7 | AS120 | CP217 | CP237 | CP250 | CP252 | CP266 | CP269 | CP305 | CP325 | CP329 | DIV30 | Dd2 | HB3 | JCK | N140 | SC27B | TAB113

CC(=O)[C@]1(O)CCC2C3C=C(Cl)C4=CC(=O)C5CC5[C@@]4(C)C3CC[C@]21C (stereo not given in full)
inactive: [2] | 3D7 | AS120 | CP217 | CP237 | CP250 | CP252 | CP266 | CP269 | CP305 | CP325 | CP329 | DIV30 | Dd2 | HB3 | JCK | N140 | SC27B | TAB113

COC1OC(CO)C(OC2OC(C(=O)O)C(OC3OC(COS(=O)(=O)O)C(OC4OC(C(=O)O)C(OC5OC(CO)C(OC6OC(C(=O)O)C(OC7OC(COS(=O)(=O)O)C(OC8OC(C(=O)O)=C[C@H](O)C8OS(=O)(=O)O)C(O)C7NC(C)=O)[C@@H](O)C6O)C(O)C5NC(C)=O)[C@@H](O)C4O)C(O)C3NC(C)=O)[C@@H](O)C2O)C(O)C1NC(C)=O (stereo not given in full)
inactive: [2] | CP266 | CP269 | CP305 | CP325 | CP329
active: CP217 10 µM | TAB113 14.1 µM

OCC1OC(n2cnc3c(=S)nc[nH]c32)C(O)C1O (stereo not given)
inactive: [2] | 3D7 | AS120 | CP217 | CP237 | CP250 | CP252 | CP266 | CP269 | CP305 | CP325 | CP329 | DIV30 | Dd2 | HB3 | JCK | N140 | SC27B | TAB113

CCC(=O)O[C@@]1(C(=O)CCl)C(C)CC2C3CCC4=CC(=O)C=C[C@@]4(C)[C@]3(F)C(O)C[C@]21C (stereo not given in full)
active: AS120 10 µM | CP237 10 µM | CP252 12.6 µM | DIV30 12 µM | N140 8.91 µM
inactive: [2] | JCK

COC1CC(O[C@H]2/C(C)=C/CC3CC(C[C@]4(CCC(C)C(C5CCCCC5)O4)O3)OC(=O)[C@H]3C=C(C)/C(=N/O)C4OC/C(=C\C=C\[C@@H]2C)[C@@]43O)OC(C)C1O (stereo not given in full)
inactive: [2] | CP266 | CP269 | CP305 | CP325 | CP329 | Dd2

COc1ccc(-c2cc(=O)c3c(O)cc(O[C@H]4OC(COC5OC(C)C(O)C(O)[C@H]5O)C(O)C(O)C4O)cc3o2)cc1O (stereo not given in full)
inactive: [2] | 3D7 | AS120 | CP217 | CP237 | CP250 | CP252 | CP266 | CP269 | CP305 | CP325 | CP329 | DIV30 | Dd2 | HB3 | JCK | N140 | SC27B | TAB113
